Assay outcomes from PubChem.
IL-1B inflam inh: inflammasome signaling inhibition, IL-1 beta readout | THP-1 LPS/ATP IL-1B secretion, AlphaLISA, 16 h; active compounds read low | activity change, % at 57.5 µM | actives 4.7% (n = 360,000); in the data active = activity change below about -50%; inconclusive = mostly about -30% to -49%; note: % is set by controls: 0 for no effect and ±100 for the full control effect
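Secreted IL-1B measured by AlphaLISA bead assay after 16 h compound exposure of THP-1 cells; compounds (final up to 57.5 uM) added 1 h before LPS (250 ng/mL) and ATP (1.25 mM) stimulation; lower signal means less secretion.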
TDP1 cell CPT: DT40-hTDP1 cell growth loss with CPT | chicken DT40 Tdp1-/-;hTDP1 cells + 20 nM CPT, ATP luminescence, 48 h | Potency, µM (top dose mostly 46.2 µM), without a hit: at the top dose activity change, negative = growth inhibition, usual class: inhibitors | actives 12% (n = 420,000); note: potency is the fitted concentration of half-maximal effect; % is set by controls: 0 for no effect and ±100 for the full control effect; nearly all actives have a fitted effect of over 55% in size
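Cell growth measured by CellTiter-Glo luminescence after a minimum 48 h, 37 C compound exposure with 20 nM CPT in Tdp1-knockout DT40 cells stably expressing hTDP1, seeded 400/well; qHTS titration format.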
TDP1 cell noCPT: qHTS for Inhibitors of human tyrosyl-DNA phosphodiesterase 1 (TDP1): qHTS in cells in absence of CPT; DT40 Tdp1-/- hTDP1 cells, no CPT, ATP luminescence, 48 h; Potency, µM (titrated, usually from 46.2 µM), without a hit: top-dose activity change, negative = growth inhibition, actives largely listed as inhibitors; actives 15% (n = 420,000); AID 686978, 2013; note: potency is the fitted concentration of half-maximal effect; % is set by controls: 0 for no effect and ±100 for the full control effect; nearly all actives have a fitted effect of over 55% in size
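Luminescent ATP content (CellTiter-Glo) served as the growth readout. Knockout chicken DT40 cells expressing human TDP1 were exposed to compounds without camptothecin for a minimum 48 hr at 37 °C.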
D3 antag: D3 dopamine receptor (human) antagonism; D3R cells, DiscoveRx beta-arrestin luminescence, antagonist mode; active compounds read low; max response, negative = inhibition, %; actives 2.5% (n = 360,000); AID 652054; in the data active = max response below about -50%; inconclusive = no clear call, values can overlap the other calls; note: % is set by controls: 0 for no effect and ±100 for the full control effect
Target sequence (P35462 whole entry, looked up): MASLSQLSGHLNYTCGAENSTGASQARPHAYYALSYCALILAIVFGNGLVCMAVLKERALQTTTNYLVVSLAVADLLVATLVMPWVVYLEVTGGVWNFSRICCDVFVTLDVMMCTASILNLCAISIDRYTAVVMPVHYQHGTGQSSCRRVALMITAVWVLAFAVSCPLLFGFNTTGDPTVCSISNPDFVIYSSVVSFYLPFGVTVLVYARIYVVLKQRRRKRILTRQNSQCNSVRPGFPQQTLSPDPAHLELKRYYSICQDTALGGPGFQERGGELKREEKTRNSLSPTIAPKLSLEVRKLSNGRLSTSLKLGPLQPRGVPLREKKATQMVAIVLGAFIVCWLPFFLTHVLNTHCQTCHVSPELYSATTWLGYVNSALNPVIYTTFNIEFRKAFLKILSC
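Cells expressing the human receptor were seeded at 1500 cells/well, incubated overnight at 37 degrees C in 5% CO2, then exposed to library compounds with dopamine controls for 90 minutes at 37 degrees C before luminescent detection.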
ClpP mod: qHTS Assay for Activators of ClpP; purified B. subtilis ClpP, FRET peptide cleavage, 20 min; actives 1.9% (n = 340,000); Potency, µM (titrated, usually from 57.5 µM), without a hit: at the top dose activity change, negative = active; active = well fitted falling curve with a large enough effect; inconclusive = small, poorly fitted or top-dose-only effect; inactive = no such curve, though single readings can be large or run the other way; note: potency is the fitted concentration of half-maximal effect; the source files actives as falling curves though it sought activators and does not explain the sign; nearly all actives have a fitted effect of over 65% in size
Target sequence (P80244 whole entry, looked up): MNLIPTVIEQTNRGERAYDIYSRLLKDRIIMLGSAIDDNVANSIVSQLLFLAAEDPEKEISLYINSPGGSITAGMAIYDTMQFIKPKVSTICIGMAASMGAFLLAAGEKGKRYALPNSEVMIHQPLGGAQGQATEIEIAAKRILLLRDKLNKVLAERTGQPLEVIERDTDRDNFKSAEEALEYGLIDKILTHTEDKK
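Purified B. subtilis ClpP, 10 microg/mL final in Tris/HCl pH8 with KCl, BSA, glycerol and Tween-20, cleaved an Abz/nitrotyrosine-quenched decapeptide. Fluorescence (ex 320, em 430) was read at 0 and 20 min at room temperature. Delta was normalized to 5.8 microM ADEP and DMSO/no-enzyme controls.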
DRD3 agonist: activates the human D3 dopamine receptor | D3R DiscoveRx beta-arrestin cells, luminescence, 90 min | max activation, % | actives 0.58% (n = 410,000); in the data active = max activation above about 30%; note: 0% is about no effect
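Agonist-mode cell screen: cells plated at 1500/well and incubated overnight at 37 °C, then exposed to library compounds for 90 min at 37 °C. Detection reagent was added for 30–60 min at room temperature, and luminescence was read.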
The depositor's hits bear a star; ? = inconclusive; · = no result shown; [ ] = another dose, or the depositor's remark. Rows were chosen to be rich in hits. Some 21% of all compounds tested hit in one or more screens of this group. Unless noted, calls come from the whole dose curve; as a rule, active = well fitted inhibition curve with a large enough effect; inconclusive = small, poorly fitted or top-dose-only effect; inactive = flat fitted curve, though single readings scatter.

SMILES | IL-1B inflam inh | TDP1 cell CPT | TDP1 cell noCPT | D3 antag | ClpP mod | DRD3 agonist
Nc1ccn([C@@H]2O[C@H](CNCc3ccc(C#CCCO)cc3)[C@@H](O)[C@H]2O)c(=O)n1 | 19 | -4% | ? | -21 | -3% | -11
CCOC(=O)C(=COC(=O)c1ccccc1)NC(=O)Cc1ccccc1 | -2 | -26% | 4% | -2 | 1% | 6
Cc1ccc(-n2nc3c(c2NC(=O)c2c(-c4ccccc4Cl)noc2C)CSC3)cc1 | 20 | 26µM* | ? | 15 | -1% | 2
CCSc1ccccc1C(=O)Nc1ccc(-c2nc3ccccc3s2)c(O)c1 | · | 9.2µM* | 13µM* | · | -2% | -19
CCOc1ccc(CCNC(=O)COC(=O)COc2ccc(Br)cc2)cc1OCC | 10 | 0% | 8% | 11 | 2% | -1
CCOc1ccc2nc(NC(=O)c3cccnc3)sc2c1 | -7 | -22% | -12% | 3 | -2% | -7
COc1ccc(Nc2ncc(C(=O)Nc3cccc(Cl)c3)c3ccccc23)cc1 | · | ? | ? | · | -11% | 6
CCc1ccc2nc(NC(=O)c3cc(C)on3)sc2c1 | 1 | 9.2µM* | 8.2µM* | -3 | -4% | -4
CCCn1c(N2CCN(Cc3ccc(Cl)cc3)CC2)nc2ccccc21 | -18 | ? | 12µM* | -22 | 0% | -2
O=C(c1ccc(N2CCCCC2)c([N+](=O)[O-])c1)N(Cc1ccccc1)c1ccccn1 | ? | 16µM* | 18µM* | -14 | 0% | -7
N#C/C(=C\c1c(Cl)cccc1Cl)c1nn(-c2ccccc2)c(-n2cccc2)c1C#N | -29 | 26µM* | 21µM* | -16 | · | -7
Cc1cnc(C(=O)OCC(=O)N2CCc3ccccc3C2)cn1 | 4 | 0% | -3% | 35 | -2% | -15
COc1ccc(CCNC(=O)CCS(=O)(=O)c2cc(Br)cc3c2N(C(C)=O)CC3)cc1OC | · | -1% | -13% | · | -6% | -2
CCOc1ccc(C2CC(=O)Nc3nc(SCc4ccccc4C)[nH]c(=O)c32)cc1OC (configuration not stated) | · | ? | 15µM* | · | -14% | -7
CCOc1ccc(-c2cc(C(=O)N3CCN(c4ccccn4)CC3)c3ccccc3n2)cc1 | -27 | 5.8µM* | 9.2µM* | 17 | 4% | 13
CCOc1cc(-c2nc(-c3ccc(Br)cc3)no2)cc(OCC)c1OCC | · | -9% | -8% | · | -1% | 0
COc1ccc(CC(=O)NC(c2ccccc2)c2ccc(C)cc2)c(OC)c1 (configuration not stated) | -13 | ? | 18µM* | 6 | · | 17
Cc1cc(NC(=S)NC(=O)c2ccccc2)ccc1-c1cc2ccccc2oc1=O | 9 | 3.3µM* | 2.9µM* | -21 | 11% | -10
O=C(CSc1nc2ccc(Cl)cc2[nH]1)Nc1ccc2[nH]c(=O)[nH]c2c1 | 31 | 0% | -4% | -6 | -4% | -9
Cc1ccc2cc(CN(Cc3ccco3)C(=O)c3ccccc3)c(=O)[nH]c2c1C | -7 | ? | ? | 33 | -19% | 2
Cc1cc(C(F)(F)F)n(-c2nc(C(=O)NN)cs2)n1 | -7 | -10% | -9% | 7 | 0% | -1
COC(=O)c1ccc(NC2=CC(=O)CC(C)(C)C2)cc1 | ? | 23µM* | 23µM* | -18 | -3% | 4
COC(=O)c1ccc(C(=O)OC)c(NC(=O)CN(C)Cc2cccc(Cl)c2Cl)c1 | 20 | ? | ? | 10 | -5% | 17
Cc1ccc(NC(=S)NCCC2=CCCCC2)cc1 | 10 | ? | 23µM* | -21 | · | -2
Cc1ccc(Cl)cc1-c1cc(C(=O)Nc2ccc(F)cc2)[nH]n1 | -60* | 23µM* | 21µM* | -85* | -2% | -18
SMILES | IL-1B inflam inh | TDP1 cell CPT | TDP1 cell noCPT | D3 antag | ClpP mod | DRD3 agonist
CCCCSc1nnc(CSc2ncccn2)n1C | 23 | 8% | 3% | -6 | · | 2
O=C(CSc1nc(=O)n(CCN2CCOCC2)c2c1CCC2)Nc1cccc(Cl)c1 | · | -10% | -18% | · | 0% | -1
CCN(CC)S(=O)(=O)c1ccc2c(c1)nc(CCC(=O)Nc1cccc(C(F)(F)F)c1)n2CC | ? | 29µM* | ? | 8 | -1% | -7
Cc1ccccc1NC(=O)C(Cl)=C(Cl)Cl | -97* | 21µM* | 23µM* | -16 | · | 11
CN(c1cccc(Cl)c1)S(=O)(=O)c1cccc(C(=O)Nc2ccc3c(c2)CCC3)c1 | 1 | 23µM* | 12µM* | 1 | -6% | -4
CC(=O)N(c1ccc2ccccc2c1)C1SC(=O)N(c2cccc(C)c2)C1=O (configuration not stated) | · | 4% | -14% | · | 3% | ·
Oc1[nH]c2ccc(Br)cc2c1N=NC(=S)Nc1ccc(F)cc1 | -2 | 1.3µM* | 2.9µM* | -17 | · | -6
Cc1cccc(NC(=O)CSCC(=O)Nc2cc(S(=O)(=O)N3CCOCC3)ccc2OC(C)C)c1 | 14 | 4% | ? | 6 | 0% | 1
O=C(O)Cn1c(=O)c2c3c(sc2n(Cc2ccccc2F)c1=O)CCCC3 | 25 | -18% | -1% | -20 | -4% | -14
CCC1(C)NC(=O)N(CC(=O)c2cc(C)n(C3CC3)c2C)C1=O (configuration not stated) | 5 | ? | ? | -28 | · | 5
Cc1ccccc1NC(=O)CSc1nnc(C)c2ccccc12 | -69* | -4% | 8% | 7 | · | 3
